# The list is not random: actives were taken first. Their share in the collection is about 1.8%.
# INS-1E GSIS act – primary screen for activators of insulin secretion dependent on glucose, INS-1E cells, GLuc reporter luminescence; INS-1E GLuc reporter insulin secretion, 2-3 h; activation, % at 16.6 µM; hit rate 0.61% among 370,000;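 active = lowest replicate activation of at least 40%, so every replicate reaches that level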;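 also: 0% = median of neutral control wells and 100% = median of IBMX positive control wells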
# CFTR F508del cor – CFTR F508del correction in bronchial cells | CFBE cells, YFP halide quenching; stimulated with forskolin plus potentiator P3; % fluorescence drop versus neutral controls | activity (quench increase), % at 7.58 µM | hit rate 0.36% among 350,000;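 active = mean added fluorescence quench of at least 8% versus neutral control, with both replicates also reaching 8%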;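 also: cells transiently co-express mutant CFTR-F508del with the halide-sensitive YFP; corrector assay measuring rescue of mutant channel to the surface after 24 h compound exposure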
# RAD52 anneal inh – RAD52 (human) annealing inhibition; inhibition, % at 18.7 µM; recombinant RAD52 DNA annealing, FRET fluorescence; hit rate 0.46% among 360,000;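 active = every replicate showing at least 50% inhibition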
# Target sequence (P43351 whole entry, looked up): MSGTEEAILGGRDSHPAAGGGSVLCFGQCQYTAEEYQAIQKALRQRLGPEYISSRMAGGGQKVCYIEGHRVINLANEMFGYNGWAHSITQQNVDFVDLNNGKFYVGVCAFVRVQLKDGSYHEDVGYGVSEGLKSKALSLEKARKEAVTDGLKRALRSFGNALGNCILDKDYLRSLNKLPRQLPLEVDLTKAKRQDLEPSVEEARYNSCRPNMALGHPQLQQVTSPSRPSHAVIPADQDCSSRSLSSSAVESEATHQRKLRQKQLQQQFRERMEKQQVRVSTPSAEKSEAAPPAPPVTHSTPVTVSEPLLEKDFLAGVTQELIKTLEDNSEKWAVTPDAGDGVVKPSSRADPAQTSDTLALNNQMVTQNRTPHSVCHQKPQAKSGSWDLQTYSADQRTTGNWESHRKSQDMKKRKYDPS
# RAD54 inh – RAD54 (human) branch migration inhibition; AID 602329; hit rate 0.14% among 360,000; RAD54 Holliday junction branch migration, FAM/BHQ fluorescence; inhibition, % at 10.4 µM; Q92698;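 active = mean normalized replicate activity at least 40 and at least half of replicates scoring 40 or more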;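 also: 0% = median of neutral control wells and 100% = median of positive control wells; inhibitors cause a drop in the FAM fluorescence signal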
# EWS-Fli inh – inhibitors of EWS/Fli oncoprotein transcriptional activity | A673 NR0B1-luciferase reporter, viability-normalised | inhibition, % at 12.6 µM | hit rate 0.67% among 350,000;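 active = mean inhibition of at least 50% after viability correction, with every replicate also passing that limit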;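 also: firefly luciferase signal divided by Alamar Blue viability fluorescence both relative to DMSO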
# LGR2 inh – inhibitors of bursicon-induced Drosophila LGR2 receptor cAMP signaling | HEK293 LGR2, CRE-luciferase, bursicon-stimulated, 4 h | inhibition, % at 9.99 µM | hit rate 0.35% among 380,000 | AID 720647;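 active = drop in luminescence signal, shown as inhibition above about 50% in the replicate tests, limit read from the data, passing the limit was not always enough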;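 also: agonist challenge used bursicon conditioned medium at about half maximal strength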
# * = called active by the depositor; . = no result shown.
SMILES,INS-1E GSIS act,CFTR F508del cor,RAD52 anneal inh,RAD54 inh,EWS-Fli inh,LGR2 inh
CCn1c(O)c(/C=C2\C=NN=C2c2ccccc2)sc1=S,-5,-2,-13,.,-3,-5
Cc1ccc(-c2nc(Cl)nc3ccccc23)cc1,27,-2,6,.,-1,9
CCOC(=O)c1[nH]c(C)c(C(=O)OCC(=O)NC(C)c2ccc(F)cc2)c1C (stereo not drawn),10,7,-10,3,54*,12
CC=Cc1ccc2n(c1=O)C[C@H]1[C@H](CO)[C@@H](C(=O)NC3CCCC3)N(CCC)[C@@H]21 (mixture of isomers),1,4,92*,.,-10,0
O=C(COC(=O)c1cccc(Br)c1)NC(=O)NC1CCCC1,2,3,-1,-4,-6,-5
COc1cccc(-c2ccc3nnc(SCC(=O)N4CCOCC4)n3n2)c1,32,3,-5,-1,-13,1
Cc1ccc(-c2nnc(SCC(=O)Nc3ccccc3F)o2)cc1,0,-1,-7,4,85*,57*
COc1ccc(/C=N/NC(=O)c2ccc(COc3ccccc3Cl)o2)cc1,3,.,9,19,.,-36
CCCC(=O)Nc1ccc2c(c1)C(=O)N(C)C[C@@H](OC)[C@H](C)CN(C(=O)CN1CCOCC1)[C@H](C)CO2,2,8.4*,14,-7,7,18
Cc1ccc(NC(=O)CCC(=O)NNC(=O)COc2ccccc2)c(C)c1,.,.,-4,.,17,.
CCN1CCN(C(=O)c2ccc(-c3nc4ccccc4s3)s2)CC1,2,-1,-2,.,-47,-31
C[C@@H]1CN([C@H](C)CO)C(=O)c2cc(NC(=O)Cc3ccccc3)ccc2O[C@@H]1CN(C)S(C)(=O)=O,9,8.0*,-3,-3,2,-4
COCCNc1nc(Oc2cncc(Cl)c2)c2sccc2n1,55*,-1,-5,-6,-4,8
CCOC(=O)c1cc([N+](=O)[O-])c([N+](=O)[O-])cc1NC(C)=O,61*,-1,-15,-9,62*,-3
COc1cc2nc(N3CCN(c4cc(C)ccc4C)CC3)nc(N)c2cc1OC,221*,-2,49,21,60*,41
Cc1ccc(NC(=O)Cc2nc(-c3c[nH]c(C(=O)N4CCCC4)c3)cs2)c(C)c1,-3,8.8*,-36,-3,15,7
O=C(Nc1cccc(C(F)(F)F)c1)/C(=C\c1ccco1)NC(=O)c1cccs1,-8,-2,-47,2,6,9
O=C(Nc1c(-c2ccccc2)nc2ccc(Cl)cn12)c1cccs1,33,.,.,-7,.,5
CCN(CC)CCC(=O)N1C/C(=C/c2ccccc2)C(=O)/C(=C\c2ccccc2)C1,-16,-8,36,.,82*,92*
CC(=O)c1cccc(-c2ccnc3c2CC(C(=O)NCc2ccc(F)c(F)c2)O3)c1 (stereo not drawn),-50,1,-40,-5,65*,3
O=C(COC(=O)c1ccc(Cl)nc1)Nc1cc(S(=O)(=O)N2CCOCC2)ccc1Cl,-16,4,-31,-3,-5,-21
COCCn1c(=O)[nH]c2cc(C(=O)Nc3cc(OC)c(OC)c(OC)c3)ccc2c1=O,47*,2,1,-6,-5,10
C=CCn1c(SCC(=O)Nc2cc(NC(C)=O)ccc2OC)nnc1-c1cccnc1,3,.,7,-2,.,18
O=C(Nc1ccc(NC(=O)c2cccs2)cc1)c1ccc(Br)o1,45*,.,.,3,.,-16
CCn1nnnc1Oc1ccc(Cl)cc1,19,.,.,3,.,-3
SMILES,INS-1E GSIS act,CFTR F508del cor,RAD52 anneal inh,RAD54 inh,EWS-Fli inh,LGR2 inh
Cc1nc2cc(NC(=O)Nc3ccccc3Cl)ccc2n1C,5,2,-5,.,37,51*
O=C1Cc2c([nH]c3ccc([N+](=O)[O-])cc23)-c2ccccc2N1,20,-7,-1,.,-39,76*
CCc1nc2n[nH]c(N)c2c2c1CCCC2,121*,.,.,4,.,0
CCOC(=O)Cn1c(=NC(=O)CN2C(=O)CCC2=O)sc2cc(S(N)(=O)=O)ccc21,3,2,-9,3,-5,10
COc1cccc(S(=O)(=O)N[C@@H]2CC[C@H](CCn3cc(-c4ccccc4)nn3)O[C@@H]2CO)c1,-7,-1,12,-11,53*,-44
COc1ccc(C)cc1NC(=O)C(OC(=O)c1ccc(Cl)c(S(=O)(=O)N(C)c2ccccc2)c1)c1ccccc1 (stereo not drawn),-10,9.2*,-34,6,-3,15
Cc1ccc(-c2nnc(NC(=O)c3ccco3)s2)cc1,7,-1,-13,-6,-101,-42
CC1CCN(c2ccc(-c3cccc(NC(=O)C(F)(F)F)c3)nn2)CC1,-9,-1,-18,-4,.,97*
Nc1nc(N)c2cc(Sc3cccc(C(F)(F)F)c3)ccc2n1,-7,3,-9,-13,42,11
COc1cc(-c2c(CCO)sc3ccccc23)cc(OC)c1OC,0,2,-4,.,56*,-7
CCOC(=O)c1oc2ccc(S(=O)(=O)n3nc(-c4ccccc4)cc3N)cc2c1C,-4,8.2*,-41,-24,16,-12
CN(CC(=O)Nc1ccc(Cl)c(C(F)(F)F)c1)C(=O)CCN1C(=O)C2CCCCC2C1=O (stereo not drawn),-40,10*,-17,-4,2,39
CC1CCCCC1NC(=O)CN1C(=O)NC(C)(c2cccc(Br)c2)C1=O (stereo not drawn),-26,-3,-5,10,4,5
CC(=O)N1CCN2C(=O)C1CCCC(=O)c1cc(C(C)C)ccc12 (stereo not drawn),.,.,.,-8,.,.
CCC(C(=O)Nc1nccs1)(C(F)(F)F)C(F)(F)F,-19,.,.,-4,.,.
CCOc1ccc(CCNC(=O)COC(=O)Cn2nc(C)c([N+](=O)[O-])c2C)cc1OCC,56*,2,-11,-18,1,-13
N/C(=N\OC(=O)c1cccc(Br)c1)c1ccccn1,27,-4,2,-2,.,77*
O=C(Cc1ccc(-c2ccccc2)cc1)NCc1ccccc1,15,.,.,1,.,-4
OCCN1CNC(=S)NC1,4,-3,-2,3,10,5
C[C@H](CO)N1C[C@H](C)[C@H](CN(C)CC2CCCCC2)OCCCC[C@H](C)Oc2ccc(NC(=O)Cc3ccccc3)cc2C1=O,-6,-3,16,6,-22,11
COc1ccc(/C=C2\SC(=O)N(CCNC(=O)C3=COCCO3)C2=O)cc1,12,8.0*,-4,3,34,-37
CCOC(=O)C1=NN(C(=O)COc2ccccc2)C(O)(c2ccc(Br)cc2)C1 (stereo not drawn),-45,1,-4,.,-7,-1

# High-throughput results as filed in PubChem BioAssay.
